From PubChem BioAssay
Hits are enriched below; roughly 0.29% of the tested compounds scored in any of these assays.
MLL CXXC-DNA inh – MLL CXXC-DNA interaction inhibition; Q03164; MLL-CXXC / FITC-HOXA9 DNA fluorescence polarization; Potency, µM (titrated, usually from 115 µM), inactives show at the top dose activity change, negative = inhibition, most hits filed as inhibitors; 290,000 compounds, 0.037% hits; AID 2662; active = well fitted inhibition curve with a large enough effect in the polarisation, with a control signal flat, not every such curve was filed as active; inconclusive = small, poorly fitted or top-dose-only effect, or effect the other way, or a change in a side signal; inactive = no such curve, though single readings can be large or run the other way; the % refers to the polarisation; note: potency is the fitted concentration of half-maximal effect
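Purified MLL-CXXC (added from a 7 uM solution) was preincubated 5 min at ambient with pinned compounds in 50 mM Tris-HCl pH 7.5, 50 mM NaCl, 1 mM DTT, 0.05% BSA. Fluorescein-labeled HOX-A9 DNA (50 nM solution) followed, 30 min, then polarization read.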
Mm-Cpn inhibitor – M. maripaludis TRiC chaperonin inhibition | purified Mm-Cpn ATPase, ADP Transcreener TR-FRET | Potency, µM (highest dose often 76.9 µM), for inactives: at the top dose activity, negative = inhibition, most hits filed as inhibitors | 330,000 compounds, 0.031% hits; note: potency is the fitted concentration of half-maximal effect; % is set by controls: 0 for no effect and ±100 for the full control effect; nearly all actives have a fitted effect of over 80% in size
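Purified archaeal Mm-CPN (25nM final) preincubated 10 min at 37degC with compound, then 10uM ATP for 30 min at 37degC; ADP measured by HTRF Transcreener TR-FRET; buffer 30 mM TRIS pH 7.4, 100mM KCl, 5mM MgCl2, 1mM DTT.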
Menin-MLL TR inh – menin-MLL binding inhibition, Texas Red mutant peptide. Potency, µM (highest dose often 61.6 µM), inactives show at the top dose FP activity change, negative = inhibition, most hits filed as inhibitors. Menin + Texas Red MLL mutant peptide, fluorescence polarization. 270,000 compounds, 0.23% hits; active = well fitted inhibition curve with a large enough effect in the polarisation, with a control signal flat, not every such curve was filed as active; inconclusive = small, poorly fitted or top-dose-only effect, or effect the other way, or a change in a side signal; inactive = no such curve, though single readings can be large or run the other way; the % refers to the polarisation; note: potency is the fitted concentration of half-maximal effect; % of control where 0% means no effect
A-T KAP1 phos – potential ataxia-telangiectasia treatments restoring KAP-1 phosphorylation; F2112 A-T fibroblasts, KAP-1 phosphorylation AlphaLISA; neocarzinostatin DNA damage 30 min before lysis; Potency, µM (doses to about 57.5 µM), without a hit: at the highest dose activation, usual class: activators; 320,000 compounds, 0.19% hits; AID 485349; note: potency is the fitted concentration of half-maximal effect; % of control where 0% means no effect; nearly all actives have a fitted effect of over 45% in size
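hTERT-immortalized A-T patient fibroblasts (F2112), 500 cells/well in OPTI-MEM, 1% FBS, got compounds for 60 min, then NCS for 30 min at 37C. Lysates were then assayed for phospho-KAP-1 by AlphaLISA (anti-pKAP1 donor, anti-KAP1 acceptor beads), 6 hr at 25C.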
Menin-MLL FL inh – menin-MLL binding inhibition, fluorescein peptide; Fluorescence polarization, fluorescein-MLL peptide displacement from menin; FP activity change, % at 61.4 µM; 290,000 tested, under 10 active; AID 1766; active = well fitted curve in the direction sought with a large enough effect in the polarisation, not every such curve was filed as active; inconclusive = small, poorly fitted or top-dose-only effect, or effect the other way, or a change in a side signal; inactive = no such curve, though single readings can be large or run the other way; the % refers to the polarisation; note: % of control where 0% means no effect
MLL CXXC Fl – disrupts human MLL CXXC domain binding to DNA | shares compounds with MLL CXXC-DNA inh | MLL CXXC-DNA binding, fluorescein FP | Potency, µM (highest dose often 345 µM), for inactives: at the highest dose activity change, negative = inhibition, hits mostly inhibitors | 200 compounds, 70% hits; note: potency is the fitted concentration of half-maximal effect; nearly all actives have a fitted effect of over 80% in size
MLL CXXC FP-TR – inhibitors of human MLL CXXC domain-DNA interaction, Texas Red format; shares compounds with MLL CXXC-DNA inh; MLL CXXC-DNA binding, Texas Red fluorescence polarization; Potency, µM (doses to about 345 µM), for the others: at the top dose activity change, negative = inhibition, hits mostly inhibitors; 200 compounds, 40% hits; AID 624161; note: potency is the fitted concentration of half-maximal effect; % is set by controls: 0 for no effect and ±100 for the full control effect; nearly all actives have a fitted effect of over 75% in size
MLL CXXC HTRF – MLL CXXC-DNA interaction inhibition, HTRF readout. MLL CXXC-DNA binding, HTRF, biochemical. AID 624162. Potency, µM (highest dose often 172 µM), for the others: at the top dose activity change, negative = inhibition, actives largely listed as inhibitors. shares compounds with MLL CXXC-DNA inh. 210 compounds, 30% hits; note: % is set by controls: 0 for no effect and ±100 for the full control effect; nearly all actives have a fitted effect of over 80% in size
An asterisk follows results filed as active; ? = inconclusive; / = not tested or not shown; [ ] = another dose, or the depositor's remark. Unless noted, calls come from the whole dose curve; as a rule, active = well fitted curve in the direction sought with a large enough effect; inconclusive = small, poorly fitted or top-dose-only effect, or another doubt; inactive = no such curve, though single readings can be large; an effect the other way counts as inactive or inconclusive.

SMILES	MLL CXXC-DNA inh	Mm-Cpn inhibitor	Menin-MLL TR inh	A-T KAP1 phos	Menin-MLL FL inh	MLL CXXC Fl	MLL CXXC FP-TR	MLL CXXC HTRF
CCCCN(CCCC)CC(O)COc1ccccc1Br (stereo unspecified)	-4%	2%	?	18%	3	/	/	/
O=C1NN(c2ccccc2)C(=O)/C1=C\c1ccc2c(c1)OCO2	?	0%	9%	-5%	2	28µM*	?	0%
CC1(C)OC(=O)C(=Cc2ccc(-c3ccc(Cl)c(C(=O)O)c3)o2)C(=O)O1	28µM*	0%	24%	-6%	9	16µM*	56µM*	39µM*
Cc1oc2c(c(C)cc3oc(=O)c(CC(=O)NCC(=O)NCC(=O)O)c(C)c32)c1C	55%	-16%	-5%	5.6µM*	-1	/	/	/
COC(C(=O)C(O)C(C)O)C1Cc2cc3cc(OC4CC(OC5CC(O)C(O)C(C)O5)C(O)C(C)O4)c(C)c(O)c3c(O)c2C(=O)C1OC1CC(OC2CC(OC3CC(C)(O)C(O)C(C)O3)C(O)C(C)O2)C(O)C(C)O1 (stereo unspecified)	?	/	-6%	/	?	/	/	72%
CO[C@H](C(=O)[C@@H](O)[C@@H](C)O)C1Cc2cc3cc(O[C@H]4C[C@@H](O[C@H]5C[C@@H](O)[C@H](O)[C@@H](C)O5)[C@@H](O)[C@@H](C)O4)c(C)c(O)c3c(O)c2C(=O)[C@H]1O[C@H]1C[C@@H](O[C@H]2C[C@@H](O[C@H]3C[C@](C)(O)[C@H](O)[C@@H](C)O3)[C@H](O)[C@@H](C)O2)[C@H](O)[C@@H](C)O1 (stereo partly specified)	40µM*	/	-8%	/	?	26%	17%	83%
CCCCc1nc2c(c3c1C[C@H](C)OC3)CN(C(=O)NCc1ccco1)CC2	/	/	-12%[11.7 µM]	/	0[11.7 µM]	/	/	/
CCC1OC(=O)CC(O)C(C)[C@@H](O[C@@H]2OC(C)[C@H](O[C@@H]3C[C@@](C)(O)C(O)C(C)O3)C(N(C)C)C2O)[C@H](CC=O)CC(C)C(=O)/C=C/C(C)=C/[C@@H]1COC1OC(C)C(O)C(OC)[C@@H]1OC (stereo partly specified)	-5%	/	1%	/	0	/	/	/
N#C/C(=C\c1cccs1)C(=O)c1ccccc1	?	0%	/	-12%	1	3%	113µM*	-14%
CC1=NOC(=O)/C1=C\c1ccc(-c2ccc(Cl)c(C(=O)O)c2)o1	?	1%	39%	2%	19	20µM*	89µM*	49µM*
Cc1oc2c(c(C)cc3oc(=O)c(CC(=O)NCCC(=O)O)c(C)c32)c1C	1%	-2%	-20%	-4%	2	/	/	/
CCCCCCCOC(=O)C[N+](C)(C)CCOC1CC2CCC1(C)C2(C)C (stereo unspecified)	14%	-1%	-11%	10%	2	/	/	/
CCC/C=C(\CCC)C(NC(=O)c1ccco1)c1ccc(C(=O)OC)cc1 (stereo unspecified)	/	/	?	/	5	/	/	/
CCOC(=O)/C(C#N)=C1\SS/C(=C(/C#N)C(=O)OCC)S1	18µM*	-2%	?	34%	?	25µM*	63µM*	4.9µM*
CC1(C)CC(=O)C(C(C2=C(O)CC(C)(C)CC2=O)c2ccc(O)c([N+](=O)[O-])c2)=C(O)C1	28µM*	0%	10%	-5%	-2	18µM*	63µM*	7.7µM*
